Results from PubChem BioAssay AID1159580 (chemical genetic matrix, 2015).
Out of some 5,500 compounds screened, about 2,000 (36%) were called active. Not shown: some 18% with an inconclusive outcome. Rule as the data show it: active = normalized growth mostly below about 0.91 (no sharp cut-off); inconclusive = no clear call, values can overlap the other calls; inactive = mostly above about 0.92. The list shows a part of the results.

Test: chemical genetic growth profiling, strain panel (AID 1159580);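 also: tested at 20 µM; growth read once vehicle control cultures reached saturation at 30 °C; 1 = growth at the plate median or of vehicle wells; lower values mean less growth of the strain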
Conditions: growth OD

Measured: normalized growth

COc1c(Cl)ccc(Cl)c1C(=O)O
inactive: S. cerevisiae deletion strains, locus YJR043C, strain POL32, active compounds read low 1.01 | S. cerevisiae deletion strains, locus YJR075W, strain HOC1, active compounds read low 0.971 | S. cerevisiae deletion strains, locus YKL009W, strain mrt4, active compounds read low 1.02 | S. cerevisiae deletion strains, locus YKL068W, active compounds read low 1.01 | S. cerevisiae deletion strains, locus YKL085W, strain MDH1 (second series), active compounds read low 1.01 | S. cerevisiae deletion strains, locus YKL085W, strain MDH1, active compounds read low 1.01 | S. cerevisiae deletion strains, locus YKL160W, strain elf1, active compounds read low 0.988 | S. cerevisiae deletion strains, locus YKL190W, strain CNB1, active compounds read low 1.01 | S. cerevisiae deletion strains, locus YKR001C, strain vps1, active compounds read low 1.02 | S. cerevisiae deletion strains, locus YKR026C, strain gcn3, active compounds read low 0.984 | S. cerevisiae deletion strains, locus YKR091W, strain srl3, active compounds read low 0.985 | S. cerevisiae deletion strains, locus YLL001W, strain dnm1, active compounds read low 0.995 | S. cerevisiae deletion strains, locus YLL026W, active compounds read low 0.979 | S. cerevisiae deletion strains, locus YLL041C, strain sdh2, active compounds read low 0.994 | S. cerevisiae deletion strains, locus YLR027C, strain aat2, active compounds read low 0.982 | S. cerevisiae deletion strains, locus YLR039C, strain RIC1, active compounds read low 1.06 | S. cerevisiae deletion strains, locus YLR058C, strain SHM2, active compounds read low 1.02 | S. cerevisiae deletion strains, locus YLR102C, strain apc9, active compounds read low 1.01 | S. cerevisiae deletion strains, locus YLR221C, strain rsa3, active compounds read low 0.983 | S. cerevisiae deletion strains, locus YLR258W, strain gsy2, active compounds read low 0.986 | S. cerevisiae deletion strains, locus YLR262C, strain YPT6 (second series), active compounds read low 0.997 | S. cerevisiae deletion strains, locus YLR262C, strain YPT6, active compounds read low 1.07 | S. cerevisiae deletion strains, locus YLR268W, strain sec22, active compounds read low 1.03 | S. cerevisiae deletion strains, locus YLR320W, strain mms22, active compounds read low 0.974 | S. cerevisiae deletion strains, locus YLR330W, strain CHS5, active compounds read low 1.01 | S. cerevisiae deletion strains, locus YLR342W, strain FKS1 (second series), active compounds read low 1.05 | S. cerevisiae deletion strains, locus YLR342W, strain FKS1, active compounds read low 0.979 | S. cerevisiae deletion strains, locus YLR357W, strain rsc2, active compounds read low 0.992 | S. cerevisiae deletion strains, locus YLR370C, strain arc18, active compounds read low 0.986 | S. cerevisiae deletion strains, locus YLR371W, strain rom2, active compounds read low 1.01 | S. cerevisiae deletion strains, locus YLR384C, strain iki3, active compounds read low 0.985 | S. cerevisiae deletion strains, locus YLR418C, strain cdc73, active compounds read low 1.02 | S. cerevisiae deletion strains, locus YML016C, strain PPZ1, active compounds read low 1.01 | S. cerevisiae deletion strains, locus YML032C, strain rad52, active compounds read low 1.02 | S. cerevisiae deletion strains, locus YML120C, strain ndi1, active compounds read low 0.97 | S. cerevisiae deletion strains, locus YML124C, strain tub3, active compounds read low 1.01 | S. cerevisiae deletion strains, locus YMR058W, strain fet3, active compounds read low 0.979 | S. cerevisiae deletion strains, locus YMR078C, strain ctf18, active compounds read low 1.02 | S. cerevisiae deletion strains, locus YMR125W, strain sto1, active compounds read low 0.951 | S. cerevisiae deletion strains, locus YMR129W, active compounds read low 0.987 | S. cerevisiae deletion strains, locus YMR205C, strain PFK2, active compounds read low 0.975 | S. cerevisiae deletion strains, locus YMR223W, strain ubp8, active compounds read low 1.01 | S. cerevisiae deletion strains, locus YMR231W, strain pep5, active compounds read low 0.984 | S. cerevisiae deletion strains, locus YMR263W, strain SAP30, active compounds read low 1.01 | S. cerevisiae deletion strains, locus YMR307W, strain GAS1, active compounds read low 1.06 | S. cerevisiae deletion strains, locus YNL067W, strain RPL9B, active compounds read low 1.01 | S. cerevisiae deletion strains, locus YNL071W, strain lat1, active compounds read low 0.992 | S. cerevisiae deletion strains, locus YNL128W, strain TEP1, active compounds read low 1 | S. cerevisiae deletion strains, locus YNL153C, strain GIM3, active compounds read low 1.01 | S. cerevisiae deletion strains, locus YNL209W, strain ssb2, active compounds read low 0.988 | S. cerevisiae deletion strains, locus YNL233W, strain BNI4, active compounds read low 1.01 | S. cerevisiae deletion strains, locus YNL248C, strain rpa49, active compounds read low 0.982 | S. cerevisiae deletion strains, locus YNL250W, strain rad50, active compounds read low 1 | S. cerevisiae deletion strains, locus YNL271C, strain bni1, active compounds read low 1.01 | S. cerevisiae deletion strains, locus YNL298W, strain CLA4, active compounds read low 1.02 | S. cerevisiae deletion strains, locus YNL307C, strain MCK1, active compounds read low 1.03 | S. cerevisiae deletion strains, locus YNL322C, strain KRE1 (second series), active compounds read low 0.983 | S. cerevisiae deletion strains, locus YNL322C, strain KRE1, active compounds read low 1.01 | S. cerevisiae deletion strains, locus YNR049C, strain mso1, active compounds read low 0.977 | S. cerevisiae deletion strains, locus YNR052C, strain pop2, active compounds read low 1.01 | S. cerevisiae deletion strains, locus YOL006C, strain TOP1, active compounds read low 1.05 | S. cerevisiae deletion strains, locus YOL012C, strain htz1 0.945 | S. cerevisiae deletion strains, locus YOL147C, strain pex11, active compounds read low 1.01 | S. cerevisiae deletion strains, locus YOR001W, strain rrp6, active compounds read low 0.991 | S. cerevisiae deletion strains, locus YOR061W, strain CKA2, active compounds read low 1.01 | S. cerevisiae deletion strains, locus YOR069W, strain VPS5, active compounds read low 1 | S. cerevisiae deletion strains, locus YOR070C, strain gyp1, active compounds read low 0.988 | S. cerevisiae deletion strains, locus YOR080W, strain dia2, active compounds read low 0.969 | S. cerevisiae deletion strains, locus YOR083W, strain WHI5, active compounds read low 0.988 | S. cerevisiae deletion strains, locus YOR106W, strain vam3, active compounds read low 0.995 | S. cerevisiae deletion strains, locus YOR136W, strain idh2, active compounds read low 1.01 | S. cerevisiae deletion strains, locus YOR144C, strain elg1, active compounds read low 1.01 | S. cerevisiae deletion strains, locus YOR184W, strain ser1, active compounds read low 1.02 | S. cerevisiae deletion strains, locus YOR265W, strain rbl2, active compounds read low 0.976 | S. cerevisiae deletion strains, locus YOR270C, strain vph1, active compounds read low 0.993 | S. cerevisiae deletion strains, locus YOR290C, strain snf2, active compounds read low 0.997 | S. cerevisiae deletion strains, locus YOR316C, strain cot1, active compounds read low 1.01 | S. cerevisiae deletion strains, locus YPL051W, strain arl3, active compounds read low 0.995 | S. cerevisiae deletion strains, locus YPL055C, strain LGE1, active compounds read low 1.02 | S. cerevisiae deletion strains, locus YPL078C, strain atp4, active compounds read low 0.982 | S. cerevisiae deletion strains, locus YPL106C, strain sse1, active compounds read low 0.979 | S. cerevisiae deletion strains, locus YPL240C, strain hsp82, active compounds read low 0.997 | S. cerevisiae deletion strains, locus YPL241C, strain CIN2, active compounds read low 1.01 | S. cerevisiae deletion strains, locus YPR119W, strain clb2, active compounds read low 1.01 | S. cerevisiae deletion strains, locus YPR141C, strain kar3, active compounds read low 1.02 | S. cerevisiae deletion strains, locus YPR163C, strain tif3, active compounds read low 1.01 | S. cerevisiae deletion strains, locus YPR167C, strain met16, active compounds read low 1.01 | S. cerevisiae deletion strains, strain wtn01, active compounds read low 1.01 | S. cerevisiae strains, strain wild type, active compounds read low 1.01
